# CDC25B CDK2 inh: human CDC25B-CDK2/CyclinA binding inhibition; P30305+P24941; HTRF CDC25B-CDK2/CyclinA binding, anti-His/anti-Flag; active compounds read high; z-score (no concentration beside the values); 94,000 compounds, 0.72% hits; in the data active = z-score above about 3.2
# HIV TAR-Tat: HIV-1 TAR-Tat binding disruption; HIV-1 TAR RNA, Tat peptide displacement FRET; active compounds read high; z-score (no concentration beside the values); 100,000 compounds, 0.6% hits; active = z-score of 3 or more in at least 2 runs
# Numbers without * were called inactive; / = no result shown. A selection: hits, their analogues and other compounds. The true share with any hit is near 0.86%.
SMILES,CDC25B CDK2 inh,HIV TAR-Tat
COc1cc(CNCCSc2nnnn2C)cc(Br)c1OCc1ccc(F)cc1,1.4,1.5
CC(C)CCn1c(CN2CCN(c3ccc(F)cc3)CC2)nc2c1c(=O)n(C)c(=O)n2C,-1.5,-0.55
O=S(=O)(c1ccccc1)c1cnc2ccc(Cl)cc2c1N1CCCC1,-0.64,0.16
COC(=O)c1sccc1NC(=O)Cc1cccs1,-1.3,/
COc1ccc(C2CC(=O)N3CN(c4ccc(Br)cc4)CSC3=C2C#N)cc1OC (stereo unspecified),5.6*,-0.65
CCOC(=O)c1cnc2ccc(Br)cc2c1Nc1ccc(N(C)C)cc1,-0.69,7.7*
Cn1c(=O)c2c(-c3ccccc3Br)n(-c3cccc4cccnc34)cc2n(C)c1=O,16*,-2.6
COc1ccc(OC)c2c(C)cc(N3CCN(S(=O)(=O)c4ccc(C)cc4)CC3)nc12,-0.03,7.8*
COc1ccc(-c2cc(-c3nc(-c4ccc(OC)c(OC)c4)no3)[nH]n2)c(OC)c1,/,0.05
CCSC1=C(C#N)C(=O)NC(c2ccccc2O)S1 (stereo unspecified),-0.21,0.18
O=C(Nc1cccc2cccnc12)C(=O)Nc1cccc2cccnc12,-2,/
CC1(C)OC(=O)C(=Cc2ccc(Cl)cc2Cl)C(=O)O1,9.2*,/
O=C(/C=C/c1ccc(O)c(O)c1)c1ccc(O[C@@H]2O[C@H](CO)[C@@H](O)[C@H](O)[C@H]2O)c(O)c1O,/,31*
CCOCCCn1c(=S)[nH]c2c(sc3ccccc32)c1=O,-4.6,/
CCC(C)Nc1ncnc2sc(C(=O)O)c(C)c12 (stereo unspecified),/,3.3
Cn1c(=O)c2c(-c3ccccc3Br)n(-c3ccc4[nH]c(=O)[nH]c4c3)cc2n(C)c1=O,6.2*,2.3
O=C(c1cc2c(s1)-c1ccccc1S(=O)(=O)C2)N1CCCCC1,-2.4,1.4
CSc1sc(C(=O)NNC(=O)Nc2ccc(Cl)cc2)c2c1C1(CCC2)SCCS1,-1.5,/
Cc1cc2nc(NC3=NCN(CCN4CCOCC4)CN3)nc(C)c2cc1C,11*,/
CCOc1cc(C2CC(=O)N3CN(c4ccc(CC)cc4)CSC3=C2C#N)ccc1O (stereo unspecified),1.2,24*
CN1CCc2c(sc(N)c2C#N)C1,/,-0.14
CCC1CCCCN1S(=O)(=O)c1ccc2[nH]c(=O)ccc2c1 (stereo unspecified),/,6.5*
CCCCOC(=O)c1c(N)n(-c2ccc(OC)cc2)c2nc3ccccc3nc12,11*,0.97
Cc1ccc(-c2csc(Nc3ccccn3)n2)cc1,-0.98,0.8
O=C1C(NC2CCCCC2)=C(N2CCCCC2)C(=O)c2ccccc21,5*,/
SMILES,CDC25B CDK2 inh,HIV TAR-Tat
O=C(CCCc1nc(-c2ccco2)no1)Nc1ccncc1,-2.1,4.2*
COc1ccccc1N1CSC2=C(C#N)C(c3ccc(Br)cc3)CC(=O)N2C1 (stereo unspecified),1.5,-4.8
COC(=O)C1=C(C)NC2=C(C(=O)CC(c3ccccc3)C2)C1c1cc2c(cc1Cl)OCO2 (stereo unspecified),-2,1.4
O=C(Nc1nc(-c2cccs2)ns1)c1ccc(Br)cc1,-3,2.4
COC(=O)c1cc2sccc2n1CC(=O)N(C)c1ccccc1,-1.2,1.1
CC1CCCC(NC(=O)C2(C)Cn3c(cc4occc43)C(=O)N2C2CCCC2)C1C (stereo unspecified),/,0.67
COc1cccc(C2CC(=O)N3CN(C4CCCCC4)CSC3=C2C#N)c1OC (stereo unspecified),6.2*,-0.67
O=C(N[C@@H](Cc1ccccc1)C(=O)CCl)OCc1ccccc1,-2.2,0.24
COc1ccc(OC)c(CNc2nc(N3CCCC3)nc3c2cnn3C)c1,/,0.1
Cc1ccc(C)n1-c1ccc(Cl)c(C(=O)NN)c1,19*,/
Cc1cc(C)c(S(=O)(=O)NCCc2csc3nc(-c4ccccc4)nn23)c(C)c1,/,1.3
O=C(O)CNc1cc(N2CCC(c3ccccc3)CC2)c2noc3c2c1C(=O)c1ccccc1-3,5.1*,-6
O=c1c2[nH]c3ccc(Cl)cc3c2ncn1CCCN1CCCC1,-1.7,0.73
O=C(NC(=S)NCc1ccco1)c1csc([N+](=O)[O-])c1,-0.93,/
N#CC1=C2SCN(c3ccc(Cl)cc3)CN2C(=O)CC1c1ccccc1 (stereo unspecified),7.3*,-1.7
Cc1nc(N2CCC(C(=O)O)CC2)c2c(C)c(C)sc2n1,/,4.8*
CCS(=O)(=O)N1CCCc2ccc(NS(C)(=O)=O)cc21,/,2
COc1ccc(OC)c(C2CC(=O)N3CN(c4ccc(F)cc4)CSC3=C2C#N)c1 (stereo unspecified),4*,-2.1
CC1CCc2nc(NC(=O)COc3ccc(Br)cc3)sc2C1 (stereo unspecified),-0.63,1.7
O=C1C=C(NCc2ccco2)CC(c2ccccc2)C1 (stereo unspecified),-1.2,0.24
O=C1C(Nc2ccc(F)cc2)=C(N2CCCCC2)C(=O)c2ccccc21,8*,/
CC1CCCN(c2cc(NCCO)c3c4c(onc24)-c2ccccc2C3=O)C1 (stereo unspecified),-0.36,2.7
O=C(Nc1ccccc1)Nc1ccccc1N1CCOCC1,-1.8,/
